FMDV inh – High Throughput Screening for Foot and Mouth Disease Virus Antivirals; Potency, µM (titrated, usually from 57.9 µM), inactives show top-dose activity change, negative = inhibition, hits mostly inhibitors; 410,000 compounds, 1.2% hits; FMDV antiviral cell-based qHTS; AID 1159524, 2015; calls by dose curve; tested in HEK293T cells; note: read-out not given here; potency is the fitted concentration of half-maximal effect; % is set by controls: 0 for no effect and ±100 for the full control effect; nearly all actives have a fitted effect of over 45% in size
HCMV inh – qHTS Assay for inhibitors of the human cytomegalovirus (HCMV). HFF cells, HCMV-luciferase reporter, 72 h; hits give low values. 410,000 compounds, 4.5% hits. activity change, negative = inhibition, % at 57.5 µM; in the data active = activity change below about -60%; inconclusive = no clear call, values can overlap the other calls; inactive = above about -39%; note: % is set by controls: 0 for no effect and ±100 for the full control effect
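Steps: HFFs plated, 16 h 37C; compounds added; HCMV-luciferase added to MOI 1 PFU/cell; 72 h 37C; OneGlo reagent, 5 min room temperature; luminescence read, normalized to controls.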
HCV inhibitor – qHTS Assay for Inhibitors of Hepatitis C Virus (HCV) | Huh7.5.1 HCVcc-Cre infection, luciferase reporter, 44 h | Potency, µM (titrated, usually from 41.8 µM), for inactives: top-dose activity change, negative = inhibition, usual class: inhibitors | 340,000 compounds, 3.4% hits | AID 651820, 2012; active = well fitted inhibition curve with a large enough effect; inconclusive = small, poorly fitted or top-dose-only effect, or another doubt; inactive = no such curve, though single readings can be large or run the other way; note: potency is the fitted concentration of half-maximal effect; % is set by controls: 0 for no effect and ±100 for the full control effect
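HCVcc-Cre virus at an moi near 0.5 was added right after compound to cells cultured 4 h from seeding (1,000 cells/well). Luciferase activity was determined 44 h later, 15 min after substrate addition at RT.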
SARS PLpro yeast – qHTS of Yeast-based Assay for SARS-CoV PLP; S. cerevisiae expressing SARS-CoV PLpro, growth rescue; Potency, µM (top dose mostly 32.9 µM), without a hit: top-dose activity, positive = growth rescue, usual class: activators; 330,000 compounds, 0.19% hits; AID 485353, 2010; calls by dose curve; note: potency is the fitted concentration of half-maximal effect; 0% is about no effect; nearly all actives have a fitted effect of over 55% in size
Lassa entry inh – qHTS for Inhibitors of binding or entry into cells for Lassa Virus; Lassa virus pseudotype entry inhibition, cell reporter; Potency, µM (titrated, usually from 37.9 µM), inactives show at the top dose activity change, negative = inhibition, usual class: inhibitors; AID 540256, 2011; 300,000 compounds, 1.2% hits; calls by dose curve; tested in HEK293 cells; note: potency is the fitted concentration of half-maximal effect; % is set by controls: 0 for no effect and ±100 for the full control effect; nearly all actives have a fitted effect of over 50% in size
Marburg entry inh – qHTS for inhibitors of binding or entry into cells for Marburg Virus | Marburg virus pseudotyped entry inhibition, cell reporter | Potency, µM (titrated, usually from 37.8 µM), for the others: at the highest dose activity change, negative = inhibition, actives largely listed as inhibitors | 300,000 compounds, 1.8% hits; calls by dose curve; tested in HEK293 cells; note: potency is the fitted concentration of half-maximal effect; % is set by controls: 0 for no effect and ±100 for the full control effect
Active calls of the source: *; ? = inconclusive; nt = no result given; [ ] = dose if it differs, or a comment. A selection: hits, their analogues and other compounds. The true share with any hit is near 8%.

SMILES	FMDV inh	HCMV inh	HCV inhibitor	SARS PLpro yeast	Lassa entry inh	Marburg entry inh
CCOC(=O)c1cc(-c2ccc(F)cc2)n(CCC(=O)Nc2nc3cc(C)c(C)cc3s2)c1C	-19.9%	?	nt	nt	0.4%[46.1 µM]	nt
COC(=O)c1sc(-c2ccccc2)cc1NC(=O)c1ccccc1	-21.4%	?	4.8%	5.5%	15.5%	?
Oc1ccc(CNc2ccccc2)c2cccnc12	?	nt	?	10µM*	?	?
CC1CCN(CC(=O)c2ccc3c(c2)OCCO3)CC1	-40.1%	-60.6*	2.8%	-5.3%	-21.2%	5.9%
CCC(=O)Nc1ccc(C)cc1-c1nc2ccccc2n(C(C)C(=O)Nc2ccccc2CC)c1=O (stereo not given)	?	4.8	nt	nt	5.8%[46.1 µM]	-2.2%[46.1 µM]
Cc1cc(C)c(NC(=O)c2ccc(CN3CCc4ccccc4C3)cc2)c(C)c1	?	-34.4	8.91µM*	-5.0%	15.8µM*	?
Cc1cccc(NCc2nc3ccccc3n2Cc2ccccc2)c1	-14.9%	18.3	-22.8%	-23.8%	7.4%	?
Cc1cccc(CNC(=O)c2cnn(-c3ncc(C)c(-c4ccc(F)cc4)n3)c2C)n1	-10.0%	nt	nt	nt	nt	nt
O=C(CCCN1C(=O)/C(=C/c2ccc(F)cc2)SC1=S)NCCCn1ccnc1	15.5%	-67.3*	-3.0%	-2.1%	-15.6%[46.1 µM]	-1.4%[46.1 µM]
Cc1ccc(-c2c[nH]c(=S)n2-c2ccccc2F)cc1	-9.8%	-64.5*	10.4%	7.0%	?	6.1%[46.1 µM]
CC(=O)Nc1ccc(CNc2nc(NC(C)C)nc3cc(-c4ccccc4)sc23)cc1	45.6%	-98.1*	nt	nt	nt	nt
Cc1cccc(C(=O)Nc2ccc(OCc3cc(=O)n4ccc(C)cc4n3)cc2)c1	-5.3%	4.6	nt	nt	12.8%[46.1 µM]	nt
COC(=O)c1cccc(Nc2c(-c3ccc(OC)cc3)nc3nc[nH]n23)c1	42.7%	82.5	nt	nt	-6.2%[46.1 µM]	nt
O=C1[C@@H]2Cc3c([nH]c4ccccc34)C(c3cccc(Br)c3)N2C(=O)CN1C1CCN(Cc2ccccc2)CC1 (stereo not given in full)	-23.1%	3.7	?	1.6%	?	?
CCOc1ccccc1NC(=O)Nc1ccc2nc(N3CCN(C)CC3)cc(C)c2c1	23.2%	-105.6*	nt	nt	?	nt
C[C@H](CO)N1C[C@H](C)[C@@H](CN(C)C(=O)NC2CCCCC2)Oc2c(NC(=O)C3CC3)cccc2C1=O	50.1%	-100.5*	40.0%	-4.9%	nt	nt
N#C/C(=C(/O)CCl)c1nc2ccccc2[nH]1	35.5µM*	-70.0*	?	-1.6%	?	?
COc1ccc(/C=C/C(=O)OC2CCCN(C)C2)cc1 (stereo not given)	2.6%	44.4	8.5%	-2.0%	nt	nt
CC(=O)/C(=C/Nc1ccc(Oc2ccccc2)cc1)c1ccccc1	-1.4%	-76.8*	4.6%	-5.7%	?	2.8%
Cc1cccn2c(=O)cc(CSc3nnc(NC(=O)c4ccc(F)cc4)s3)nc12	4.6%	-10.8	nt	nt	?	nt
CCCNC(=O)NS(=O)(=O)c1ccc(Cl)cc1	?	55.0	-9.5%[8.37 µM]	-4.8%	13.7%	-11.8%
COc1ccc(OC)c(NC(=O)COCc2cc(-c3ccco3)on2)c1	-2.9%	0.0	nt	nt	15.2%[46.1 µM]	nt
COc1ccc(-c2nc3c(C(=O)NCCN(C)C)cccc3c3ccccc23)cc1	-23.5%	-34.5	?	nt	?	?
COc1ccc(CC(=O)Nc2ccc3c(c2)CCC3)cc1OC	?	-21.0	?	11.5%	11.2µM*	?
COCCCN1C(=O)c2ccccc2CC1(C)C(=O)NC1CCCCC1 (stereo not given)	26.8%	40.5	nt	nt	nt	6.8%[46.1 µM]
SMILES	FMDV inh	HCMV inh	HCV inhibitor	SARS PLpro yeast	Lassa entry inh	Marburg entry inh
CN=C1S/C(=C\c2ccc(SC)cc2)C(=O)N1C	20.8%	-39.0	?	-1.6%	?	2.9%[46.1 µM]
Cc1cccc(NC(=O)C2CCN(S(=O)(=O)c3ccc4c(c3)CCCN4C(=O)C3CCC3)CC2)c1	-21.9%	-28.4	nt	nt	?	nt
CC(C)c1ccc(/C=C/C(=O)Nc2ccc(CN3CCOCC3)cc2)cc1	28.2µM*	?	2.24µM*	0.7%	?	-1.8%[46.1 µM]
COc1ccc2c(c1)OC(C)CN(CC(=O)NCc1cn[nH]c1-c1ccc(F)cc1)C2 (stereo not given)	-9.1%	nt	nt	nt	nt	nt
CCCCN(C)CCNC(=O)c1cc(=O)[nH]c2ccc(S(=O)(=O)N3CCCCCC3)cc12	-10.8%	6.0	nt	nt	1.5%[46.1 µM]	nt
COc1cc(Cl)ccc1OCc1cc(C(=O)N(C)Cc2cccc3cnccc23)no1	?	?	8.91µM*	-12.3%	?	?
O=C(COc1ccccc1)N1CCN(c2nnc(-c3ccccc3)c3ccccc23)CC1	?	?	?	2.5%	-39.0%	?
O=C(/C=C/Nc1ccccc1F)c1cccs1	12.6µM*	74.1	8.6%	-5.3%	1.41µM*	6.31µM*
COC(=O)CN1C(=O)S/C(=C/c2ccc(N3CCCCC3)o2)C1=O	20.7%	-103.9*	?	-6.8%	?	11.5%
CC(=O)c1cccc(NC(=O)C(OC(=O)c2ccccc2NS(=O)(=O)c2cccs2)c2ccccc2)c1 (stereo not given)	39.6%	-74.6*	0.9%	-12.5%	?	?
O=C(CCl)N1CCN(S(=O)(=O)c2ccc3ccccc3c2)CC1	25.1µM*	-97.9*	?	8.5%	?	?
Cc1ccc2[nH]cc(C(=O)NCc3cccs3)c(=O)c2c1	nt	-8.4	10µM*	5.0%	?	-18.5%
Cc1ccc2sc(N(CCCN(C)C)C(=O)c3ccc(S(=O)(=O)N4CCc5ccccc5C4)cc3)nc2c1C	-4.3%	-16.4	?	2.7%	1.2%	?
OC1CCCCC1/C=N/n1c2c(c3c1CCCC3)CCCC2 (stereo not given)	nt	nt	nt	nt	nt	11.8%
Cc1ccc2c(c1)-c1onc(C(=O)N(C)c3cccc(C(F)(F)F)c3)c1CO2	-11.9%	-22.3	nt	nt	-2.0%[46.1 µM]	nt
CCC(NC(=O)Nc1cc(OC)ccc1OC)c1c(-n2cccc2)sc2c1CCN(CC)C2 (stereo not given)	4.9%	-72.8*	nt	nt	1.1%[46.1 µM]	nt
CCOc1ccc(N(Cc2cc3cc(C)ccc3[nH]c2=O)C(=O)c2cccc(Cl)c2)cc1	?	8.2	nt	nt	-4.0%[46.1 µM]	0.4%[46.1 µM]
CCCc1c(-c2ccc(F)cc2F)ncn1Cc1cccc(-c2ccccc2)c1	?	-86.7*	nt	nt	nt	nt
O=C(Nc1ccc2ccccc2c1)c1ccccc1O	-60.8%	-99.2*	?	-5.8%	?	2.51µM*
COc1ccc(CCN2CCCC(CN(C)Cc3cc(OC)ccc3OC)C2)cc1 (stereo not given)	-8.3%	-9.4	10µM*	-0.8%	nt	nt
CC(C)(C)C(=O)Nc1ccc2nc(SCC(=O)N3CCc4ccccc43)sc2c1	?	-8.5	nt	nt	?	?
COc1ccc(NC(=O)c2nnn(Cc3ccccc3C)c2N)c(OC)c1	-4.0%	-11.4	nt	nt	-3.4%[46.1 µM]	-0.4%[46.1 µM]
CC(CCc1ccccc1)NCC#N (stereo not given)	-8.1%	-61.1*	15.2%	-0.6%	nt	nt
